The text below walks through data of PubChem BioAssay AID647 (Vanderbilt High Throughput Screening Facility, 2007).

Out of some 2,200 compounds screened, about 1,400 (64%) were called active. So high a share suggests a set chosen from earlier hits. This is one part of a sample in which actives are shown more often than they occur.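 Rule for the calls: active = luminescence in either replicate above plate mean of wells with a partly effective reference agonist dose plus 3 SD; inactive = the rest.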

A short description of the experiment: isoproterenol-driven CRE-luciferase response modulation in HEK293 cells, confirmation, counter-screen for D1 allosteric modulator project, cell-based, secondary assay 2, luminescence (AID 647).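 Note: isoproterenol raises cAMP through native beta-adrenoceptor Gs so signal bypasses D1; raw luminescence counts from the Envision reader with one value per duplicate well.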 Particulars: isoproterenol EC30 counter-screen, at 10 µM, hits give high values.
As for `CCC(=NCc1ccco1)c1c(O)n(Cc2ccccc2)c(=O)[nH]c1=O`, the luminescence is 3640 (active).
